# In article PMC5540273 (PLoS ONE, 2017):
# Key:
# Settings in all cases: concentration: 1 μM, replicates: in singlicate; n = 1
# [1] = system: HIPK2
# [2] = system: HIPK3
# [3] = system: HIPK4
# [4] = system: HPK1
# [5] = system: HUNK
# [6] = system: ICK
# [7] = system: IGF1R
# [8] = system: T1, IKK-alpha
# T1 construct: gene CHUK
# [9] = system: T2, IKK-beta
# T2 construct: gene IKBKB
# [10] = system: T3, IKK-epsilon
# T3 construct: gene IKBKE
# [11] = system: INSRR
# [12] = system: INSR
# [13] = system: IRAK1
# [14] = system: IRAK3
# [15] = system: IRAK4
# [16] = system: ITK
# [17] = system: JAK1(JH1domain-catalytic)
# [18] = system: JAK1(JH2domain-pseudokinase)
# [19] = system: JAK2(JH1domain-catalytic)
# [20] = system: JAK3(JH1domain-catalytic)
# 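Also: KINOMEscan kinase panel screen.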
Compound,%Inh [1],%Inh [2],%Inh [3],%Inh [4],%Inh [5],%Inh [6],%Inh [7],%Inh [8],%Inh [9],%Inh [10],%Inh [11],%Inh [12],%Inh [13],%Inh [14],%Inh [15],%Inh [16],%Inh [17],%Inh [18],%Inh [19],%Inh [20]
COc1cc2ncnc(Nc3ccc(OCc4ccccc4Br)c(Cl)c3)c2cc1OC.Cl [GI261590],0%,0%,0%,33%,11%,0%,0%,32%,16%,18%,0%,0%,32%,13%,18%,12%,17%,0%,0%,0%
COC(=O)c1cccc(NC(=O)NCCNc2ccnc(Nc3ccc(F)cc3)n2)c1 [GSK1379883],0%,0%,0%,45%,90%,0%,6%,0%,0%,1%,0%,0%,13%,0%,4%,11%,30%,0%,1%,0%
Cn1ccc2ncnc(Oc3ccc(NC(=O)Nc4cccnc4)c(Cl)c3)c21,4%,0%,6%,11%,24%,0%,16%,13%,10%,0%,0%,6%,0%,12%,6%,11%,12%,4%,0%,21%
Fc1cccc(COc2ccc(Nc3ncnc4nn5ccccc5c34)cc2Cl)c1 [GW689066],0%,0%,0%,22%,28%,0%,0%,11%,0%,0%,0%,8%,8%,0%,0%,3%,2%,0%,0%,0%
FC(F)(F)c1cc(Nc2nccc(-c3c(-c4ccc(Cl)cc4)nn4ncccc34)n2)ccc1Cl [GW829351],0%,0%,0%,0%,67%,0%,0%,0%,0%,0%,0%,0%,0%,0%,0%,0%,0%,0%,13%,0%
CNc1nccc(-c2c(-c3ccc(F)cc3)ncn2CCCN2CCOCC2)n1 [SB-222516],0%,0%,0%,0%,39%,37%,2%,0%,0%,0%,0%,0%,6%,10%,9%,4%,0%,0%,8%,0%
CCn1c(-c2ccncc2)nc2cnccc21 [SB-735216],18%,24%,15%,0%,27%,10%,0%,20%,23%,10%,0%,7%,6%,0%,17%,0%,15%,12%,10%,0%
c1ccc(-c2ccc3c(-c4ccnc(Nc5ccc6c(c5)OCCO6)n4)cnn3n2)cc1 [GW818941],0%,0%,21%,47%,0%,8%,9%,21%,14%,6%,11%,3%,8%,42%,6%,9%,14%,0%,11%,0%
Cc1cc(N2CCC(NS(=O)(=O)c3ccc(F)cc3)CC2)nc(Nc2cccc(C#N)c2)n1.O=C(O)C(F)(F)F [GSK1653537],47%,0%,0%,43%,25%,0%,0%,12%,2%,7%,0%,0%,0%,0%,4%,1%,7%,0%,6%,0%
FC(F)(F)c1ccc(-c2nn3ncccc3c2-c2ccnc(Nc3cccc(C(F)(F)F)c3)n2)cc1 [GW828205],0%,0%,11%,0%,32%,0%,3%,0%,0%,0%,0%,0%,0%,11%,0%,15%,0%,5%,0%,0%
Fc1ccc(Nc2nccc(-c3c(-c4ccc(Cl)cc4)nn4ncccc34)n2)cc1F [GW829058],11%,36%,19%,16%,40%,25%,6%,34%,29%,0%,20%,19%,24%,7%,0%,18%,0%,12%,39%,37%
Clc1cccc(-c2nc(Nc3ccncc3)c3ccccc3n2)c1 [GW873004],25%,2%,22%,0%,53%,0%,0%,0%,0%,0%,4%,0%,7%,9%,0%,21%,0%,16%,0%,13%
Nc1nc(-c2ccccn2)c(-c2ccnc3ccccc23)s1 [GW548057],5%,15%,0%,20%,8%,7%,9%,8%,0%,22%,0%,0%,33%,0%,0%,5%,28%,5%,22%,0%
Cn1cc(-c2ccc3c(c2)CCN3C(=O)Cc2cccc(C(F)(F)F)c2)c2c(N)ncnc21 [GSK2606414],0%,16%,0%,6%,0%,4%,0%,13%,7%,4%,3%,1%,0%,15%,10%,12%,7%,0%,34%,0%
CC(C)(C)OC(=O)NC1CCCN(c2cc(-c3ccc4c(N)n[nH]c4c3)nc(N)n2)C1 (stereo not drawn) [GSK2286096],0%,12%,0%,26%,5%,7%,0%,0%,0%,12%,0%,0%,0%,0%,8%,6%,6%,15%,0%,0%
CN1CCC(n2cnc(-c3ccc(F)cc3)c2-c2ccnc(NC3CCNCC3)n2)CC1 [SB-229482],45%,0%,0%,27%,0%,45%,0%,0%,0%,0%,0%,0%,20%,0%,4%,0%,0%,0%,18%,0%
C[C@@H]1CCN(C(=O)CO)C[C@@H]1N(C)c1ncnc2[nH]ccc12,0%,0%,0%,0%,0%,0%,0%,0%,0%,0%,9%,0%,0%,19%,0%,0%,94%,21%,100%,98.8%
CC(=O)Nc1n[nH]c2ncc(-c3ccccc3)cc12 [SB-548492],48%,34%,7%,23%,24%,28%,10%,0%,22%,0%,12%,0%,0%,25%,0%,0%,0%,87%,15%,0%
CCc1nc(-c2cccc(C)c2)c(-c2ccnc(NC(=O)c3ccccc3)c2)s1,9%,0%,0%,0%,0%,59%,2%,0%,0%,100%,0%,29%,14%,1%,6%,16%,22%,3%,19%,8%
COc1ccc(-c2oc3ncnc(N)c3c2-c2ccc(OC)cc2)cc1 [SB-589132],25%,3%,0%,40%,8%,0%,0%,49%,4%,6%,0%,0%,56%,15%,58%,19%,25%,31%,1%,19%
O=C(Nc1n[nH]c2nc(-c3ccco3)c(Br)cc12)c1ccc(CN2CCCC2)cc1.O=C(O)[C@H](O)[C@@H](O)C(=O)O [SB-742352],0%,0%,0%,17%,0%,37%,0%,0%,0%,0%,0%,0%,0%,0%,0%,3%,0%,1%,0%,0%
